Results taken from PubChem BioAssay.
Activity calls are given as the source filed them.

Columns and labels:
[1] = test system: Plasmodium falciparum Sir2 (PF13_0152, Sir2A); assay: Plasmodium falciparum Sir2A binding compounds – biochemical, small-molecule microarray, 635 nm fluorescence, primary screen (AID 1098); conditions: fluorescence 635 nm, higher = more signal;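 also: score merges spot fluorescence intensity with its signal-to-noise ratio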
[2] = probe aDKK1 binding to arrayed compounds – biochemical, biotinylated probe, 635/667 nm fluorescence, primary screen (AID 1099); conditions: small-molecule microarray, higher = more signal;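 also: score merges 667nm spot fluorescence with signal to noise across triplicate slides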
[3] = probe aCHRDL2 binding to arrayed compounds – biochemical, biotinylated probe, 635/667 nm fluorescence, primary screen (AID 1100); conditions: small-molecule microarray, higher = more signal
[4] = change in splice reporter luminescence, either direction, cell-based, HEK293, spliceosome inhibition project, primary screen (AID 1101); conditions: HEK293 splicing luciferase reporter, 24 h, higher = more signal, called active from +8 up or from −8 down;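 also: HEK293 cells carrying a splicing-competent luciferase reporter gene; test concentration not given here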
[5] = biological target: Fibroblast growth factor 10 (Homo sapiens) (UniProt O15520); assay: compounds binding fibroblast growth factor 10 – biochemical, small-molecule microarray, 635 nm fluorescence, primary screen (AID 1102); conditions: FGF10 binding, fluorescence 635 nm, higher = more signal
Fibroblast growth factor 10 (Homo sapiens), sequence (O15520 whole entry, looked up): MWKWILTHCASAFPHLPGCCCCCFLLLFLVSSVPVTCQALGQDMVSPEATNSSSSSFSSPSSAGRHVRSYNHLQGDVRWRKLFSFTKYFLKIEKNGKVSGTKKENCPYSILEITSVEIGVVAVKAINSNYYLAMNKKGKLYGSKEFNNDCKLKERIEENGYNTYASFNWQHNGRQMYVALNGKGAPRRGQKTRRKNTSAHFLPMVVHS

[6] = test system: glycogen synthase kinase-3 (GSK3A per assay name; protocol says GSK3B); assay: compounds binding glycogen synthase kinase-3 – biochemical, small-molecule microarray, 635 nm fluorescence, GSK3A, primary screen (AID 1103); conditions: fluorescence 635 nm, higher = more signal; also: the record names both GSK3A and GSK3B
[7] = biological target: Epidermal growth factor receptor (Homo sapiens) (UniProt P00533); assay: compounds binding epidermal growth factor receptor – biochemical, small-molecule microarray, 635 nm fluorescence, primary screen (AID 1104); conditions: EGFR binding, higher = more signal;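 also: score merges 667 nm emission intensity with spot signal to noise over triplicate slides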
Epidermal growth factor receptor (Homo sapiens), sequence (P00533 whole entry, looked up): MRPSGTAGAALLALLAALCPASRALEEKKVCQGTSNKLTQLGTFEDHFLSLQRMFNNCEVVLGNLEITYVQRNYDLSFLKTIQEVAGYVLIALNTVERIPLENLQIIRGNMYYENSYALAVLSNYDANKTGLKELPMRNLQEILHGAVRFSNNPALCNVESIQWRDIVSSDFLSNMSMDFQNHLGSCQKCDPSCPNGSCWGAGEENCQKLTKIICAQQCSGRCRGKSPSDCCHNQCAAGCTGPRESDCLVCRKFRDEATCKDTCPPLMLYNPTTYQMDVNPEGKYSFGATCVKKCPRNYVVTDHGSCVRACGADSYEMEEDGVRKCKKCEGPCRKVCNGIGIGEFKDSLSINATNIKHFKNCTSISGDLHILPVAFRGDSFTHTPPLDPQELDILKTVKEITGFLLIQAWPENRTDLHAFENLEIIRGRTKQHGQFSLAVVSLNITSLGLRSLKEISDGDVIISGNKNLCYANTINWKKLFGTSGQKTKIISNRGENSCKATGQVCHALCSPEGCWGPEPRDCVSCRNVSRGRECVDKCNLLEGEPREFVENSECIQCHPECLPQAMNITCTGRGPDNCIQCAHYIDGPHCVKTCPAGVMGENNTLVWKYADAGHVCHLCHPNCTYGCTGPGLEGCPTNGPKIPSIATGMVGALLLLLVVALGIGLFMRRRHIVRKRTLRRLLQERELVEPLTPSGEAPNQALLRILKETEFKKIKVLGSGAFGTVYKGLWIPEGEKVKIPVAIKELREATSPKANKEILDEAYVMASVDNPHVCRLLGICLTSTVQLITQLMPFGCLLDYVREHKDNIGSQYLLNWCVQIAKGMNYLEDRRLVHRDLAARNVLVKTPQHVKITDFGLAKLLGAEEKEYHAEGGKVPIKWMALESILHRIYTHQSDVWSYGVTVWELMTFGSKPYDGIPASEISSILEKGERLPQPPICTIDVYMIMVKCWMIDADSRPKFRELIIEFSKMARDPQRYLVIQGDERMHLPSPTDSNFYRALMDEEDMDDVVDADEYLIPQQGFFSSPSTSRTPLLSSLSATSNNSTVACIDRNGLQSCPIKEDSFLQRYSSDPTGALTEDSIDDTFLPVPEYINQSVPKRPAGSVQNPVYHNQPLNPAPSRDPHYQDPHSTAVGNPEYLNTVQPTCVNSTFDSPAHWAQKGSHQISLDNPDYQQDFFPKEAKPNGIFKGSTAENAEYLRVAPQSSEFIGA

[8] = biological target: Follistatin-related protein 3 (Homo sapiens) (UniProt O95633); assay: compounds binding follistatin-related protein 3 – biochemical, small-molecule microarray, 635 nm fluorescence, primary screen (AID 1105); conditions: FSTL3 binding, higher = more signal;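 also: score merges emission near 667 nm and signal to noise per printed spot across three slides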
Follistatin-related protein 3 (Homo sapiens), sequence (O95633 whole entry, looked up): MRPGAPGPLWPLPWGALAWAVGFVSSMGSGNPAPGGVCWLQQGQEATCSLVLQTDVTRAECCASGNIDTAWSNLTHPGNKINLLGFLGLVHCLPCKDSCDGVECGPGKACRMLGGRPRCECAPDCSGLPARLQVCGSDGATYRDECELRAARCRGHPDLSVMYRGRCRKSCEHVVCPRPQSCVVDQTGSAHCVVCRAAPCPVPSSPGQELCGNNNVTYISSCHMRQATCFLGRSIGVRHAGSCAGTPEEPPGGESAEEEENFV

[9] = biological target: Dickkopf-related protein 1 (Homo sapiens) (UniProt O94907); assay: small molecules binding DKK1 protein – biochemical, small-molecule microarray, 635 nm fluorescence scan, primary screen (AID 1106); conditions: higher = more signal;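 also: score merges emission near 667 nm with signal to noise over three replicate slides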
Dickkopf-related protein 1 (Homo sapiens), sequence (O94907 whole entry, looked up): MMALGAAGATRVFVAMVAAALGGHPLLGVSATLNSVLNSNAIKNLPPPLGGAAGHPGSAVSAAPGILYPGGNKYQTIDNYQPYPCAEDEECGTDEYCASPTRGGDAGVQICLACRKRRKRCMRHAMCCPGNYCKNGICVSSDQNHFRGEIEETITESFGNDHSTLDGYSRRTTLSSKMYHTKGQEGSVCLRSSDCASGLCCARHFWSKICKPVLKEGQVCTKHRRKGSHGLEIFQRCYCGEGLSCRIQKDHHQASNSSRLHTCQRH

[10] = test system: Inhibin beta A chain (activin A); assay: small molecules binding activin A – biochemical, small-molecule microarray, 635 nm fluorescence scan, primary screen (AID 1107); conditions: INHBA, higher = more signal;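 also: mouse activin A protein probed at 4.33 µg/mL on printed slides; score merges bound-protein fluorescence near 667 nm with spot signal-to-noise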
[11] = test system: Human papillomavirus type 1a protein E7 (residues 44-93); assay: small molecules binding HPV E7 44-93 – biochemical, small-molecule microarray, residues 44-93, 635 nm fluorescence, primary screen (AID 1108); conditions: fluorescence 635 nm, higher = more signal;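 also: E7 fragment applied at 1 µg/mL in TBST for 1 h at 4 C; score combines spot fluorescence with its signal to noise ratio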
[12] = hepatitis C replication reporter changes, two-sided – Huh7 cells, luciferase reporter, HCV replication inhibitor project, primary screen (AID 1109); conditions: Huh7 HCV replicon luciferase reporter, 48 h; higher = more signal;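 also: huh7 hepatoma cells harbouring a luciferase neomycin HCV replicon reporter; luciferase luminescence as measure of HCV replicon replication; test concentration not given here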
[13] = biological target: Left-right determination factor 2 (Homo sapiens) (UniProt O00292); assay: small molecules binding LEFTY2 protein – biochemical, small-molecule microarray, 635 nm fluorescence scan, primary screen (AID 1110); conditions: higher = more signal
Left-right determination factor 2 (Homo sapiens), sequence (O00292 whole entry, looked up): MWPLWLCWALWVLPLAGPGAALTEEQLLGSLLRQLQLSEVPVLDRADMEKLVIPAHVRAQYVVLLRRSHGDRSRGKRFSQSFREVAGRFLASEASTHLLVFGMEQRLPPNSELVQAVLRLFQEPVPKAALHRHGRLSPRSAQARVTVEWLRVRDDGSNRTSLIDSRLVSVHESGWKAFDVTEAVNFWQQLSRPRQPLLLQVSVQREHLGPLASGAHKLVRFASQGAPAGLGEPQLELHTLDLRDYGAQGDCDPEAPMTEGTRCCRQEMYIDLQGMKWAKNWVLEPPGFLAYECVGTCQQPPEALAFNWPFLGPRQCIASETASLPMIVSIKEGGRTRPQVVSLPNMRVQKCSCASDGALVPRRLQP

[14] = biological target: Calmodulin-1 (Homo sapiens) (UniProt P0DP23); assay: small molecules binding calmodulin-1 with EGTA – biochemical, small-molecule microarray, Cy5-labelled CALM1, profiling panel (AID 1111); conditions: Cy5-CALM1 binding fluorescence, higher = more signal;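 also: labelled calmodulin applied in Tris saline Tween buffer holding calcium plus EGTA and DTT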
[15] = biological target: Calmodulin-1 (Homo sapiens) (UniProt P0DP23); assay: small molecules binding Ca-loaded calmodulin-1 – biochemical, small-molecule microarray, Cy5-labelled CALM1, plus calcium, artefact control for SMM control-protein annotation, profiling panel (AID 1112); conditions: Cy5-CALM1 binding fluorescence, higher = more signal;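 also: score merges spot fluorescence with signal to noise from triplicate slides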
[16] = probe aWnt5a binding to arrayed compounds – biochemical, biotinylated probe, 635/667 nm fluorescence, primary screen (AID 1113); conditions: small-molecule microarray, higher = more signal;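 also: score merges 667 nm fluorescence intensity with signal-to-noise per printed feature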
[17] = probe aShh binding to arrayed compounds – biochemical, biotinylated probe, 635/667 nm fluorescence, primary screen (AID 1114); conditions: small-molecule microarray, higher = more signal;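 also: probe is biotin-labelled aShh protein from a stem cell growth factor screen; measures binding of labelled protein to compounds printed on the slide; score merges feature fluorescence at 667 nm with signal-to-noise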
[18] = probe aNog binding to arrayed compounds – biochemical, biotinylated probe, 635/667 nm fluorescence, primary screen (AID 1115); conditions: small-molecule microarray, higher = more signal;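 also: probe is biotinylated aNog protein used at 0.15 µg/mL for 1 h at 4 C; z-score combines 667 nm fluorescence of each spot with its signal to noise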
[19] = biological target: Torsin-1A-interacting protein 1 (Homo sapiens) (UniProt Q5JTV8); assay: compound microarray binding of lysate hLAP1 – cell lysate, small-molecule microarray, COS7 lysate, 635/667 nm fluorescence, primary screen (AID 1116); conditions: 635 nm fluorescence, higher = more signal
Torsin-1A-interacting protein 1 (Homo sapiens), sequence (Q5JTV8 whole entry, looked up): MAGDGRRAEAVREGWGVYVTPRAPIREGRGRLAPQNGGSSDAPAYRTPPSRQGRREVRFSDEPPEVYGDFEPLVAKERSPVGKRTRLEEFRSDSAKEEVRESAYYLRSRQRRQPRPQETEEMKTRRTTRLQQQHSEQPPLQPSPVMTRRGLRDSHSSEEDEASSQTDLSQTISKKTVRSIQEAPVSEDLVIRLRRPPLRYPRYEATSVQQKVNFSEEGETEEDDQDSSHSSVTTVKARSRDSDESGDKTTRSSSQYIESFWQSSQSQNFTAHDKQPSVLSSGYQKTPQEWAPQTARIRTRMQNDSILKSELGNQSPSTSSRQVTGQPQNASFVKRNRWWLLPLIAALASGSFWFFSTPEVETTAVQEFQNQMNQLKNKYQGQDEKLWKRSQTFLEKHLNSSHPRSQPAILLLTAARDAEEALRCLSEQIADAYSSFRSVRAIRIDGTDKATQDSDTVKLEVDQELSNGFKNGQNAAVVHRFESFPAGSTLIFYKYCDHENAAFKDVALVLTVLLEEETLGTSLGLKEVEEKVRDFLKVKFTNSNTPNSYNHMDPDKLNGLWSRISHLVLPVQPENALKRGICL

[20] = biological target: Alpha-bungarotoxin (Bungarus multicinctus) (UniProt P60615); assay: compounds binding labelled alpha-BTX control protein – biochemical, small-molecule microarray, Alexa647 label, 635/667 nm fluorescence, artefact control for SMM control protein annotation, profiling panel (AID 1117); conditions: alpha-BTX-A647 binding fluorescence, higher = more signal
Alpha-bungarotoxin (Bungarus multicinctus), sequence (P60615 whole entry, looked up): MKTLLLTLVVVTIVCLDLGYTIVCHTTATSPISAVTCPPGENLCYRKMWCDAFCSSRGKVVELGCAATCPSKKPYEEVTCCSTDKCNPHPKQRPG

| Structure (SMILES) | composite z-score [1] | composite z-score [2] | composite z-score [3] | z-score [4] | composite z-score [5] | composite z-score [6] | composite z-score [7] | composite z-score [8] | composite z-score [9] | composite z-score [10] | composite z-score [11] | z-score [12] | composite z-score [13] | composite z-score [14] | composite z-score [15] | composite z-score [16] | composite z-score [17] | composite z-score [18] | composite z-score [19] | composite z-score [20] |
| --- | --- | --- | --- | --- | --- | --- | --- | --- | --- | --- | --- | --- | --- | --- | --- | --- | --- | --- | --- | --- |
| CCOC(=O)NN=C1C[C@@H](O)[C@@H](O)[C@@H]2[C@@H]3C(=O)N(Cc4ccccc4)C(=O)[C@@H]3CC[C@H]12 | 0.245 | -0.259 | -0.301 | -1.14 (inactive) | -0.0919 | -0.435 | 0.242 | 0.0487 | 0.615 | -0.0924 | -0.0228 | 0.47 | 0.545 | 0.903 | -0.677 | -0.0529 | -0.0626 | -0.158 | -0.273 | 0.405 |
| C[C@@H]1C=CCC(=O)OC[C@H]2O[C@@H](C=C[C@@H]2O)[C@H](C)C=CCC(=O)OC1 | 1.29 | -0.594 | -1.55 | -0.813 (inactive) | 1.1 | 0.963 | 1.23 | 1.59 | 1.53 | 1.91 | -1.9 | -0.362 | 1.59 | -1.35 | -2.47 | -0.359 | -0.0626 | -0.285 | 0.113 | 0.981 |
| CC(C)=CCCC(C)=CCON=C1C[C@@H](O)[C@@H](O)[C@@H]2[C@@H]3C(=O)N(C(C)(C)C)C(=O)[C@@H]3CC[C@@H]12 | 0.263 | 0.0156 | -0.046 | -0.0767 (inactive) | 0.313 | 0.426 | 0.619 | 0.51 | 0.18 | 0.231 | 0.0739 | -0.0781 | 0.542 | -0.195 | -0.608 | -0.0203 | -0.0626 | -0.116 | 0.1 | 0.372 |
| Cc1cc2c(nc1C)CCCCN2CC(C)ON=C[C@@H](C)[C@H](OCc1ccccc1)C(C)C (stereo not given in full) | -0.504 | -0.873 | -0.122 | -0.037 (inactive) | -1.92 | -1.05 | -1.85 | -0.934 | -0.969 | 0.911 | -0.683 | -3.07 | -0.684 | -1.4 | -0.987 | -0.224 | -0.214 | -0.415 | -1.16 | -0.916 |
| C=CC[C@@H]1C=C[C@H](ON=C(C)CCN2CCc3nc(-c4ccccc4)c(-c4ccccc4)cc3C2)[C@@H](CO)O1 | 0.775 | -0.243 | -0.574 | 0.0139 (inactive) | 0.524 | 0.702 | 0.359 | 0.808 | 0.627 | 1.07 | 1.36 | -1.81 | 0.407 | 0.636 | -0.252 | -0.0735 | -0.0626 | -0.303 | 0.782 | 0.729 |
| CCOC(=O)[C@H](CC(C)C)NC(=O)CCC1CC(OC(=O)NCCc2ccc(F)cc2)CC2(CCCC(COC(=O)NCCC(C)C)O2)O1 (stereo not given in full) | 0.264 | -0.149 | -0.424 | -0.695 (inactive) | 0.18 | -0.0508 | 0.0889 | 0.27 | 0.324 | 0.175 | 0.48 | 0.314 | 0.344 | 0.586 | -0.216 | -0.0383 | -0.0733 | -0.108 | -0.0671 | 1.21 |
| CCC1=NOC(CCC2CC(OC(=O)NCc3cccc4c3OCO4)CC3(CCCC(COC(=O)NCCc4ccccc4OC)O3)O2)C1 (stereo not given) | 1.09 | -0.16 | -0.0595 | 0.0991 (inactive) | 0.709 | 0.391 | 0.0007 | 0.192 | 0.859 | 0.312 | 1.21 | -1.35 | 0.0276 | 1.21 | 0.712 | -0.139 | -0.0793 | 0.249 | 0.528 | 0.473 |
| O=C1[C@H]2[C@H]3[C@H](O)[C@H](O)CC(=NO[C@@H]4O[C@H](CO)[C@@H](O)[C@H](O)[C@H]4O)[C@H]3CC[C@H]2C(=O)N1c1cccc(Oc2ccccc2)c1 | 0.0739 | -0.187 | -0.478 | 0.0512 (inactive) | 0.73 | 0.67 | 0.508 | 0.598 | 0.71 | -0.204 | 0.583 | -0.243 | 0.723 | -0.0761 | -0.474 | -0.168 | -0.349 | -0.129 | 0.675 | -0.0791 |
| CC(=O)OC[C@H]1O[C@H](CCON=C2[C@H]3CCn4c(=O)n(-c5ccccc5)c(=O)n4[C@H]3[C@H](O)[C@@H]3O[C@H]23)C=C[C@@H]1OC(C)=O | 0.0057 | -0.149 | -0.442 | 0.838 (inactive) | 0.527 | 0.494 | 0.432 | 0.446 | 0.404 | -0.636 | 0.253 | -4.82 | 0.5 | -0.151 | -0.354 | 0.0001 | 0.089 | 0.449 | 0.322 | 0.415 |
| C[C@@H](c1ccccc1)N1C(=O)[C@H]2[C@H]3[C@H](O)[C@H](O)CC(=O)[C@H]3CC[C@H]2C1=O | -0.417 | -0.338 | -0.489 | 0.282 (inactive) | 0.526 | 0.523 | 0.202 | 0.548 | 0.491 | -0.0854 | 0.295 | -0.127 | 0.461 | 0.364 | -0.255 | -0.154 | -0.206 | -0.026 | -0.0326 | -0.0931 |
| O=c1n(Cc2cc3c(cc2Cl)OCO3)c(=O)n2n1CC[C@@H]1C(=NOC[C@@H](O)COCc3ccco3)[C@H]3O[C@H]3[C@@H](O)[C@@H]12 | 0.461 | -0.0876 | -0.454 | 0.115 (inactive) | 0.246 | 0.532 | 0.349 | 0.596 | 0.538 | 0.217 | 0.77 | -0.76 | 0.436 | -0.25 | -0.535 | -0.0556 | -0.0709 | -0.0544 | 0.469 | 0.423 |
| CO[C@@H]1COC(=O)CC=C[C@@H](C)[C@@H]2C=C[C@H](O)[C@@H](COC(=O)CC=C[C@H]1C)O2 | 0.643 | -0.438 | -1.25 | -0.383 (inactive) | 0.602 | 1.02 | 1.2 | 1.52 | 1.66 | 1.73 | -0.913 | 0.0581 | 1.5 | -1.12 | -2.14 | -0.224 | -0.0146 | -0.349 | 0.27 | 0.149 |
| O=C(NN=C1C[C@@H](O)[C@@H](O)[C@@H]2[C@@H]3C(=O)N(C[C@@H]4CCCO4)C(=O)[C@@H]3CC[C@H]12)OCc1ccccc1 | 0.278 | 0.545 | 0.768 | 0.0311 (inactive) | -0.132 | -0.658 | -0.0485 | -0.281 | -0.575 | 0.902 | -0.453 | 1.16 | -0.156 | 0.0715 | 0.226 | 0.0377 | -0.0146 | 0.154 | 0.349 | 0.275 |
| CC(C)=CCCC(C)=CCON=C1C[C@@H](O)[C@@H](O)[C@@H]2[C@@H]3C(=O)N(c4ccc(F)cc4F)C(=O)[C@@H]3CC[C@@H]12 | 0.476 | -0.324 | -0.497 | -0.118 (inactive) | 0.601 | -0.0599 | 0.628 | 0.806 | 0.926 | 1.04 | 0.15 | -1.08 | 0.821 | -0.343 | 0.0144 | -0.169 | -0.0553 | -0.374 | 1 | 0.703 |
